Out of some 310,000 compounds screened, about 14,000 (4.5%) showed an effect of 50% or more. The effect is printed as a negative number. Shown is part of a subset that was picked to be rich in strong results.
biological target: human ether-à-go-go-related gene (hERG) potassium channel (human, UniProt Q12809); experiment: primary screen, population patch clamp on CHO cells stably expressing hERG; higher = less effect of the substance
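Also: peak tail current of the secondary pulse compared with the same well before compound.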

human ether-à-go-go-related gene (hERG) potassium channel, sequence (Q12809 whole entry, looked up): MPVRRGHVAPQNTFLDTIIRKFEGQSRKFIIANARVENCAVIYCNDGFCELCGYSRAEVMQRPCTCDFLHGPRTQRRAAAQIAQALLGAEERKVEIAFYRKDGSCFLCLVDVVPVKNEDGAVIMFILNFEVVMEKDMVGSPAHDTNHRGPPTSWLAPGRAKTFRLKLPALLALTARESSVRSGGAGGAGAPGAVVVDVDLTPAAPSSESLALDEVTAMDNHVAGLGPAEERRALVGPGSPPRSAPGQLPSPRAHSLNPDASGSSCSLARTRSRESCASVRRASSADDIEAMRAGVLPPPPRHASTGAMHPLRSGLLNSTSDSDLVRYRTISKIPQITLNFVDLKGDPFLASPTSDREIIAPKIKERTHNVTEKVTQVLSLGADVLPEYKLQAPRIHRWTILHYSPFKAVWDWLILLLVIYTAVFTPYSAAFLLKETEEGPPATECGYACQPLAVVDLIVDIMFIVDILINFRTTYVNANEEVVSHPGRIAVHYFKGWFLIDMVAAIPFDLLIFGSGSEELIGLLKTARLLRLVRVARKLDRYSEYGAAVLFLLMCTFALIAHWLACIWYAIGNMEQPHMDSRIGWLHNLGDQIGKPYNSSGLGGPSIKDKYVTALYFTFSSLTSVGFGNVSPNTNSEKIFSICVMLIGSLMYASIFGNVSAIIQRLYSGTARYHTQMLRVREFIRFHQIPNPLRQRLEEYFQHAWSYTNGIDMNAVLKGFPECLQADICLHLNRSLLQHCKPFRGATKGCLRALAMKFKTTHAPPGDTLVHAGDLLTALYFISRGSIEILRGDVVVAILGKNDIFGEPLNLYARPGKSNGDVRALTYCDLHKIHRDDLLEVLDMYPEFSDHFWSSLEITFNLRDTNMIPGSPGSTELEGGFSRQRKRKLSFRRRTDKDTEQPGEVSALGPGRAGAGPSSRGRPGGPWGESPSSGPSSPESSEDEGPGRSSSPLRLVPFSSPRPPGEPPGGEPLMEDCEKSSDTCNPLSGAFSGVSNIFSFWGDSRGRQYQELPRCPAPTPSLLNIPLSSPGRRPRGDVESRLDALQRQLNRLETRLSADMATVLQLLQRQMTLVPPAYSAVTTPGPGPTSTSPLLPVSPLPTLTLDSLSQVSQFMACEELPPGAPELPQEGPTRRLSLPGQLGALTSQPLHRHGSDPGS

Compound | hERG current change (%, negative = inhibition) at 10uM
COc1ccc(S(=O)(=O)N2Cc3ccccc3CC2C(=O)N2CCOCC2)cc1OC (centres unmarked) | -18.7%
O=C(NCc1ccccc1)c1ccc2nnsc2c1 | -1.17%
CSc1nnnn1CCn1nnnc1SC | 10.1%
O=c1[nH]nc(-c2ccc(NCCCO)c([N+](=O)[O-])c2)c2ccccc12 | -9.98%
CCCN1C=CC(=CC=C(C#N)C#N)C=C1 | -3.42%
CS(=O)(=O)NNC(=O)Cn1nnc(-c2cc(C(F)(F)F)cc(C(F)(F)F)c2)n1 | 19.7%
C=CCNc1nc(N2CCCC2)nc2ccccc12 | -78.3%
COc1cc(O)c(C(CC(=O)N2CCCC(C)C2)c2cc(OC)c(OC)c(OC)c2)c(OC)c1 (centres unmarked) | 2.69%
CCc1sc(C(=O)N2CCN(c3ccc(F)cc3)CC2)cc1C | -16.3%
COc1ccc2[nH]c3c(c2c1)CCN1C(=O)N([C@@H](C)C(=O)NCC2CCCO2)C(=O)[C@]31C (some centres unmarked) | -6.78%
O=C1OC(c2ccc(Br)cc2)=N/C1=C\N1CC2CC(C1)c1cccc(=O)n1C2 (centres unmarked) | -45.2%
CSc1nnc(-c2ccco2)c(-c2ccco2)n1 | 2.75%
Cc1c(Cl)cccc1NC(=O)CCN1CCCCCC1 | -3.92%
CCOC(=O)N1CCC(N2C(=O)c3ccccc3C2Nc2cc(OC)c(OC)c(OC)c2)CC1 (centres unmarked) | -17.8%
CCOC(=O)c1c(CN(C)C)n(-c2ccccc2)c2cc(Br)c(O)cc12.Cl | -75.8%
COc1ccccc1CN1CCC(n2nccc2NC(=O)CCc2ccccc2)CC1 | -23.9%
Cn1c(=O)[nH]c(=O)c2c1nc(N1CCN(CCO)CC1)n2Cc1ccccc1Cl | -6.38%
Cn1c(N)c(C(=O)COC(=O)CCC2CCCCC2)c(=O)n(C)c1=O | -73.6%
CCOc1ccc(CNS(=O)(=O)c2c(C)nc3sccn3c2=O)cc1OC | -66.1%
CC(C)OCC(O)CN1CCN(CC(O)COc2ccc3c(c2)OCO3)CC1 (centres unmarked) | -33.3%
CCc1ccc2[nH]c(=O)c(CN(CCN3CCCC3)C(=O)NC3CCCCC3)cc2c1 | -40.9%
C#CC[N+]1(CC#Cc2ccccc2)CCCC1.[I-] | -1.53%

Compound | hERG current change (%, negative = inhibition) at 10uM
O=C(N/C(=C/c1cccc([N+](=O)[O-])c1)C(=O)N1CCOCC1)c1ccc(Br)cc1 | -46.6%
CCOC(=O)CSc1nnc(CNC(=O)c2ccccc2OC)n1-c1ccc(OC)cc1 | -28.8%
COc1cccc(C(=O)NCc2ccc3c(c2)cc(C)n3C)c1 | 17%
CC(C)(C)[C@H]1C=C(C(=O)N2CCN(Cc3ccc4c(c3)OCO4)CC2)O[C@@H](OCc2ccc(CO)cc2)C1 | -33.7%
Cc1ccc(-n2ncc3c2CCCC3NC(=O)c2ocnc2C)cc1C (centres unmarked) | 1.26%
CN1CCN(C(=O)c2ccc(Oc3ccc([N+](=O)[O-])cc3)cc2)CC1 | -50.6%
Cc1nc(CNC(=O)C2CCC(=O)N(Cc3cccc(F)c3)C2)sc1C (centres unmarked) | 5.68%
N=c1c2c(-c3ccccc3)c(-c3ccccc3)n(Cc3ccccc3)c2ncn1CCO | -37.6%
COc1ccc(CN2CCN(S(=O)(=O)c3ccccc3)CC2)c(OC)c1.O=C(O)C(=O)O | -63.5%
Cc1ccc(CN=c2c([N+](=O)[O-])nn(-c3cccc(C)c3)n2O)cc1 | -32.7%
CCCC(=O)Nc1ccc(N2CCCCC2)cc1 | -8.42%
Cc1cc(Cl)ccc1C(=O)C1CCCN(C(=O)c2nonc2C)C1 (centres unmarked) | -26.3%
COc1ccccc1N1CCN(C2CCCN(C(=O)CC(F)(F)F)C2)CC1 (centres unmarked) | 12.4%
COc1ccc(CCNC(=O)c2nc3ncccn3n2)cc1OC | 18.6%
Cc1ccccc1NC1=NCC(C)S1 (centres unmarked) | -2.32%
OCCOc1ccc(C2=NCCO2)cc1 | -23.3%
O=C(Nc1ccccn1)Nc1ccccc1Cl | 23.2%
CCOC(=O)N1CCC(N2C(=O)c3ccccc3C2Nc2ccc3c(c2)OCCO3)CC1 (centres unmarked) | -7.43%
O=C(c1ccc(NC(=O)C2(c3ccccc3)CCOCC2)cc1)N1CCOCC1 | 9.8%
Cc1cc(=O)oc2cc(OC(C)C(=O)NC3CCCC3)ccc12 (centres unmarked) | -33.4%
O=C(c1cnc2n(c1=O)CCS2)N1CCN(C(c2ccccc2)c2ccc(Cl)cc2)CC1 (centres unmarked) | -52.4%
CCc1cc2c(N3CCN(c4ccccc4)CC3)ncnc2s1 | -43.5%

From PMC4336329 (PLoS ONE, 2015)
